Data as given in ChEMBL document CHEMBL1157539, “Thousands of chemical starting points for antimalarial lead identification” (Nature, 2010).

Experiments:
Assay type in all cases: functional
Plasmodium falciparum [1] = experiment: GSK_TCMDC: Inhibition of Plasmodium falciparum 3D7 in whole red blood cells, using parasite LDH activity as an index of growth. Test compounds present at 2uM
Plasmodium falciparum [2] = experiment: GSK_TCMDC: Inhibition of Plasmodium falciparum Dd2 in whole red blood cells, using parasite LDH activity as an index of growth. Test compounds present at 2uM
HepG2 = experiment: GSK_TCMDC: Percent inhibition of human HepG2 cell line. Test compounds present at 10uM.

| Compound | Inhibition (Plasmodium falciparum [1]) [%] | Inhibition (Plasmodium falciparum [2]) [%] | Inhibition (HepG2) [%] |
| --- | --- | --- | --- |
| Cc1cc(NC(=O)Nc2ccc(I)c(OCCN(C)C)c2)ccc1Br.Cl | 100 | 42 | 18 |
| COc1cc2c(cc1C(F)(F)F)N(C(=O)Nc1cc(OC(F)(F)F)cc(-c3cccnc3)c1)CC2 | 100 | 49 | 55 |
| c1ccc(CN2CCc3cc4nccc(N5CCNCC5)c4cc32)cc1 | 100 | 99 | 9 |
| CCCc1cc(Cc2cnc(N)nc2N)cc(CC)c1O.Cl | 87 | 0 | 56 |
| CON=C1CCC(Cn2ccnc2)(c2ccc(Cl)cc2Cl)CC1 (stereo unspecified) | 100 | 56 | 7 |
| CC(C)(C)c1ccc(C(=O)NC2CCC(CCN3CCc4ccc(S(C)(=O)=O)cc4CC3)CC2)cc1C(F)(F)F (stereo unspecified) | 88 | 11 | 54 |
| CC(C)CCNC(=N)c1ccc(OCCCCCOc2ccc(C(=N)NCCC(C)C)cc2)cc1.Cl | 98 | 94 | 5 |
| O=C(Nc1cccc2ccccc12)N1CCC(NS(=O)(=O)c2cccc(C(F)(F)F)c2)CC1 | 95 | 1 | 0 |
| CCCCOc1ccc(CNCCCCCCNCc2ccc(OCCCC)c3ccccc23)c2ccccc12.CS(=O)(=O)O | 81 | 49 | 100 |
| CCCCCCN1CCC(NCc2ccc(C(F)(F)F)cc2)CC1.O=C(O)C(F)(F)F | 100 | 47 | 11 |
| Cc1ccc(Cn2nc(Cl)c(N3CCNCC3)cc2=O)cc1NC(=O)Nc1ccc(-c2ccccc2)cc1.O=C(O)C(F)(F)F | 98 | 97 | 100 |
| Cc1cccc(NC(=O)c2ccc(C(=O)NC3CCN(CC4CCCCC4)CC3)cc2)c1.O=C(O)C(F)(F)F | 95 | 18 | 14 |
| COc1ccc(Nc2ncc3c(-c4cccc(NC(=O)c5ccccc5)c4)c[nH]c3n2)cc1OC | 100 | 95 | 54 |
| Cc1cc(-c2cccc3c(C(=O)N4CCc5cc6nccc(N7CCN8CCC[C@H]8C7)c6cc54)cccc23)cc(C)n1.Cl | 97 | 76 | 13 |
| O=C(Nc1ccc(C(=O)Oc2cccc3ccccc23)cc1)N[C@@H](Cc1ccc(O)cc1)C(=O)NC1CCN(Cc2ccc(O)cc2)C1.O=C(O)C(F)(F)F (stereo partly specified) | 87 | 0 | 0 |
| CCc1c[nH]c2c(N3CCCS3(=O)=O)cc(C(=O)N[C@@H](Cc3ccccc3)[C@H](O)CNC(C)(C)c3cccc(C(F)(F)F)c3)cc12.O=CO | 97 | 99 | 20 |
| COc1ccccc1-c1csc(C(=O)NCC2CCN(Cc3ccc(C(C)(C)C)cc3)C2)c1.O=C(O)C(F)(F)F (stereo unspecified) | 93 | 11 | 29 |
| COc1ccc2[nH]ccc(=NN=Cc3cccc(C)n3)c2c1 | 100 | 99 | 16 |
| CC(=O)Nc1ccc(CN(Cc2ccc(F)cc2)Cc2ccc3c(c2)OCO3)cc1 | 91 | 87 | 3 |
| CN(C)c1ccc(/N=C2/N/C(=N/c3ccc(N(C)C)cc3)c3ccccc32)cc1 | 93 | 20 | 23 |
| COC(=O)c1cccc(NC(=O)NC2CCN(c3ccnc(Nc4ccc(F)cc4)n3)C2)c1 (stereo unspecified) | 100 | 83 | 5 |
| COc1ccc2nccc(N/N=C/c3cccc([N+](=O)[O-])c3)c2c1 | 100 | 98 | 4 |
| Cc1ccc(OCC2CCN(c3ncc(C(=O)NCCCN4CCCC4=O)cc3Cl)CC2)cc1 | 94 | 71 | 7 |
| CCN(CCCN1CCCCC1)c1cc(C)nc(Nc2ccc(C(C)C)cc2)n1.O=C(O)C(F)(F)F | 100 | 51 | 34 |
| CCCCCCNc1cc(C)nc(NC(=N)Nc2cccc(C(F)(F)F)c2)n1 | 100 | 100 | 44 |
| O=C(Cc1ccccc1)NC(CCN1CCC(N(C2CC2)S(=O)(=O)c2cccc(C(F)(F)F)c2)CC1)c1ccc(Cl)c(Cl)c1 (stereo unspecified) | 85 | 27 | 19 |
| O=C(Nc1ccc(F)c(C(F)(F)F)c1)NC1CCN(CCCCCNC(=O)C2CC2c2ccc(Cl)c(Cl)c2)CC1 (stereo unspecified) | 100 | 16 | 96 |
